Measured values as given in PubChem BioAssay (NCATS).
Where “and” joins values, the source holds several entries; their conditions need not be identical. Identical values can stand only once. Results filed as inconclusive are left out. Calls of active or inactive are those of the source. Unless noted, the call rests on the fitted dose curve; in most records, active means well fitted curve in either direction with a large enough effect (not every such curve was filed as active); inconclusive means small, poorly fitted or top-dose-only effect, or another doubt; inactive means flat fitted curve, though single readings scatter.

Tests used:
[1] = AP1 Signaling Pathway (AID 357); conditions: ME-180 AP-1-bla reporter, EGF-induced, beta-lactamase ratio, 5 h;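 further: ME-180 reporter cells stimulated with EGF at its EC50 level; on the % scale 0 is the no-effect control and ±100 the full control effect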
Outline: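 Titration-series screen for positive or negative modulators of EC50 EGF-induced signaling in ME-180 cells carrying an AP-1-driven beta-lactamase reporter. After 5 hours at 37 degrees Celsius, CCF4 460nm/530nm emission ratio gave %Activity; AC50 values derived.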

[2] = biological target: Cytochrome P450 1A2 (Homo sapiens) (UniProt P05177); experiment: p450-cyp1a2 (AID 410; calls by dose curve; further: potency means the concentration at half of the fitted maximal effect;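 on activity change, negative = inhibition: -100% = full effect of reference inhibitor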); conditions: recombinant CYP1A2, luciferin-ME demethylation, luminescence; series mostly up to 57 µM
Outline: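 20nM CYP1A2, 100uM Luciferin-ME (=Km), 100mM KPO4; cpd 10 min RT; +NADPH regen, 60 min RT; stop/detect 20 min; luminescence. Normalized to furafylline 57 uM = full inhibition.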

[3] = NFAT Signaling Pathway (AID 444); conditions: Jurkat NFAT-bla M1, carbachol, beta-lactamase ratio, 5 h;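 further: carbachol stimulus at about its EC50 of 1 µM final; on the % scale 0 is the no-effect control and ±100 the full control effect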
Outline: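 Jurkat cells with NFAT-driven β-lactamase reporter and co-expressed M1 receptor, stimulated with carbachol (final 1 uM, ~EC50), compound titration, 5 h at 37 °C. CCF4 loaded 1 h at RT; 460/530 nm ratio gave %activity and AC50.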

[4] = Stat Signaling Pathway (AID 446); conditions: ME-180 (cervical carcinoma) SIE beta-lactamase reporter, IL-6 stimulated, 5 h; series mostly up to 17.2 µM;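 further: ME-180 cervical cancer cells given 40 pM IL-6 alongside compound; SIE-controlled beta-lactamase reporter measured as 460/530 nm FRET emission ratio; on the % scale 0 is the no-effect control and ±100 the full control effect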
Outline: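 Emission at 460 and 530 nm (excitation 405 nm) reports SIE-controlled beta-lactamase in ME-180 cells. Cells received compound with 40 pM IL-6 for 5 hrs at 37 C; data scaled between 300 pM IL-6 and 125 nM JAK-inhibitor controls.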

[5] = biological target: Glucocorticoid receptor (Homo sapiens) (UniProt P04150); experiment: GR-GFP Redistribution (AID 450;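 active means compounds whose dose series gives a full or clear partial fitted curve of increased nuclear translocation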; further: potency means the concentration at half of the fitted maximal effect); conditions: U2OS GR-GFP nuclear translocation, laser cytometry, 2 h
[6] = biological target: Glucocorticoid receptor (Homo sapiens) (UniProt P04150); experiment: GR-EFC Redistribution (AID 451; calls by dose curve; further: potency means the concentration at half of the fitted maximal effect); conditions: CHO-K1 GR-EFC translocation, beta-gal luminescence, 2 h
Outline: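 CHO-K1 cells expressing nuclear EA and GR-ED fragments of b-gal; compounds titrated up to 46 uM final, 2 h at 37 C. GR nuclear translocation read as complemented b-gal luminescence after 1 h RT detection.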

[7] = biological target: Mitogen-activated protein kinase 10 (Mus musculus) (UniProt Q61831); experiment: JNK3 AlphaScreen Assay (AID 530); conditions: JNK3 lysate, c-Jun phosphorylation; series mostly up to 57.1 µM;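 further: kinase came from lysate of stimulated human HepG2 cells; signal reports phosphorylation of biotinylated GST-cJun 1-79 at Ser73 with 10 µM ATP; on the % scale 0 is the no-effect control and ±100 the full control effect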
Outline: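 HepG2 lysate (IL-1b/TNFa pre-activated) + biotin-GST-cJun 1-79 + anti-pSer73 cJun; cpd titration, 15 min RT; ATP 10 uM start; Tris pH 7.6, MgCl2, DTT, vanadate; beads in EDTA buffer; AlphaScreen.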

[8] = Cell Viability - BJ (AID 421; calls by dose curve;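 further: potency means the concentration at half of the fitted maximal effect; cells exposed to compound for 40 hours at 37 °C before readout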); conditions: BJ fibroblast viability, qHTS
Outline: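 Cytotoxicity in human BJ foreskin fibroblasts is scored as loss of cellular ATP after a 40-hour exposure, measured by luciferase luminescence. Controls are DMSO and 100 uM tamoxifen.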

[9] = Cell Viability - Jurkat (AID 426;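 active means dose-dependent loss of cell ATP signal giving a full or clear fitted curve, ranked by lower potency value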;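 further: potency means the concentration at half of the fitted maximal effect; cells exposed to compound for 40 hours at 37 °C before ATP read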); conditions: qHTS
Outline: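 Luminescent ATP read-out (CellTiter-Glo, 20 min at room temperature) after 40 hr compound exposure at 37 °C of Jurkat E6-1 cells, 5000/well. Decreased ATP taken as cytotoxicity; AC50 from standard Hill equation.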

[10] = Cell Viability - Hek293 (AID 427;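 active means compounds whose dose-response curve shows a full or clear partial loss of cell viability, called from curve shape rather than a numeric limit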;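 further: potency means the concentration at half of the fitted maximal effect; cells exposed to compound for 40 hours at 37 °C before reading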); conditions: qHTS
Outline: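 qHTS, human embryonic kidney (adenovirus-transformed) cells; 40 hr cpd, 37 °C; CellTiter-Glo ATP luminescence. Norm: DMSO = 0, 100 uM tamoxifen = 100% inhibition. Hill-fit AC50.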

[11] = Cell Viability - HepG2 (AID 433; calls by dose curve;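 further: potency means the concentration at half of the fitted maximal effect; potency for ATP loss meaning cytotoxicity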); conditions: qHTS
Outline: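 Cytotoxicity is scored as loss of intracellular ATP in HepG2 cells exposed to compounds for 40 h. Concentration-response curves, normalized to DMSO and 100 uM tamoxifen, give AC50 values.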

[12] = Cell Viability - MRC5 (AID 434; calls by dose curve;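 further: potency means the concentration at half of the fitted maximal effect; cells exposed to compound for 40 hours at 37 °C; potency reflects cytotoxicity seen as loss of intracellular ATP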); conditions: MRC5 lung fibroblast viability, qHTS
Outline: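 ATP luminescence read-out (CellTiter-Glo, 20 min RT) after 40 hr, 37 °C compound exposure of 1500 MRC5 cells/well. Data normalized to DMSO (basal) and 100 uM tamoxifen (100% inhibition); AC50 from standard Hill equation.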

[13] = Cell Viability - SK-N-SH (AID 435; calls by dose curve; further: potency means the concentration at half of the fitted maximal effect); conditions: SK-N-SH neuroblastoma cell viability qHTS
Outline: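 Cells seeded at 1500 per well and incubated 5 hr at 37 °C. Compound added, then 40 hr at 37 °C. CellTiter-Glo added, 20 min at room temperature, luminescence read.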

[14] = Cell Viability - N2a (AID 540; active means well fitted curve in the direction sought with a large enough effect; an effect the other way counts as inactive or inconclusive;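 further: plate controls were DMSO alone for no effect and tamoxifen control for full effect; nearly all actives have a fitted effect of over 45% in size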); conditions: N2a mouse neuroblastoma cell viability; series mostly up to 92.2 µM
Outline: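 N2a mouse neuroblastoma, 1500 cells/well, 5 hr settle; compound 40 hr, 37 °C; CellTiter-Glo 20 min RT; luminescence; Hill-fit AC50.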

[15] = Cell Viability - NIH 3T3 (AID 541; active means well fitted curve in the direction sought with a large enough effect; an effect the other way counts as inactive or inconclusive;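 further: plate controls were DMSO alone for no effect and tamoxifen positive control for full effect; nearly all actives have a fitted effect of over 25% in size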); conditions: NIH 3T3 cell viability, qHTS; series mostly up to 92.2 µM
Outline: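 qHTS format; 40 hr compound exposure, 37 °C; CellTiter-Glo luminescence (cellular ATP) read-out after 20 min at RT. Decrease in ATP = cytotoxicity; AC50 from standard Hill fit.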

[16] = Cell Viability - HUV-EC-C (AID 542; active means well fitted curve in the direction sought with a large enough effect; an effect the other way counts as inactive or inconclusive; further: on the % scale 0 is the no-effect control and ±100 the full control effect; nearly all actives have a fitted effect of over 35% in size); conditions: HUV-EC-C endothelial cell viability, qHTS; series mostly up to 92.2 µM
Outline: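 Luminescent ATP read-out (CellTiter-Glo, 20 min room temperature) after 40 hr compound treatment of HUV-EC-C cells at 37 °C. Concentration-response data fitted with the standard Hill equation to give AC50; tamoxifen and doxorubicin served as positive controls.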

[17] = Cell Viability - H-4-II-E (AID 543; active means well fitted curve in the direction sought with a large enough effect; an effect the other way counts as inactive or inconclusive; further: on the % scale 0 is the no-effect control and ±100 the full control effect; nearly all actives have a fitted effect of over 35% in size); conditions: H-4-II-E rat hepatoma viability; series mostly up to 92.2 µM
Outline: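 qHTS, rat hepatoma H-4-II-E, 1500 cells/well; 40 hr compound exposure, 37 °C; CellTiter-Glo ATP luminescence after 20 min RT; AC50 by standard Hill fit.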

[18] = Cell Viability - SH-SY5Y (AID 544; active means well fitted curve in the direction sought with a large enough effect; an effect the other way counts as inactive or inconclusive;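 further: 0% = DMSO alone and -100% = 100 µM tamoxifen; nearly all actives have a fitted effect of over 55% in size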); conditions: SH-SY5Y neuroblastoma cell viability; series mostly up to 92.2 µM
Outline: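 SH-SY5Y, 1500 cells/well, 5 hr pre-incubation 37 °C; cpd 40 hr 37 °C; CellTiter-Glo 20 min RT; luminescence (ATP) read. qHTS concentration-response, Hill fit → AC50. Tamoxifen, doxorubicin as positive controls.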

[19] = Cell Viability - Renal Proximal Tubule (AID 545; active means well fitted curve in the direction sought with a large enough effect; an effect the other way counts as inactive or inconclusive;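 further: 0% = DMSO only and -100% = 100 µM tamoxifen; nearly all actives have a fitted effect of over 40% in size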); conditions: renal proximal tubule cells viability, primary cells of rat origin; series mostly up to 91.7 µM
Outline: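 Cytotoxicity is scored as a concentration-dependent drop in cellular ATP in primary rat renal proximal tubule cells exposed for 40 hr. AC50 derives from Hill modelling.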

Glucocorticoid receptor (Homo sapiens), sequence (P04150 whole entry, looked up, the tested form may be a part): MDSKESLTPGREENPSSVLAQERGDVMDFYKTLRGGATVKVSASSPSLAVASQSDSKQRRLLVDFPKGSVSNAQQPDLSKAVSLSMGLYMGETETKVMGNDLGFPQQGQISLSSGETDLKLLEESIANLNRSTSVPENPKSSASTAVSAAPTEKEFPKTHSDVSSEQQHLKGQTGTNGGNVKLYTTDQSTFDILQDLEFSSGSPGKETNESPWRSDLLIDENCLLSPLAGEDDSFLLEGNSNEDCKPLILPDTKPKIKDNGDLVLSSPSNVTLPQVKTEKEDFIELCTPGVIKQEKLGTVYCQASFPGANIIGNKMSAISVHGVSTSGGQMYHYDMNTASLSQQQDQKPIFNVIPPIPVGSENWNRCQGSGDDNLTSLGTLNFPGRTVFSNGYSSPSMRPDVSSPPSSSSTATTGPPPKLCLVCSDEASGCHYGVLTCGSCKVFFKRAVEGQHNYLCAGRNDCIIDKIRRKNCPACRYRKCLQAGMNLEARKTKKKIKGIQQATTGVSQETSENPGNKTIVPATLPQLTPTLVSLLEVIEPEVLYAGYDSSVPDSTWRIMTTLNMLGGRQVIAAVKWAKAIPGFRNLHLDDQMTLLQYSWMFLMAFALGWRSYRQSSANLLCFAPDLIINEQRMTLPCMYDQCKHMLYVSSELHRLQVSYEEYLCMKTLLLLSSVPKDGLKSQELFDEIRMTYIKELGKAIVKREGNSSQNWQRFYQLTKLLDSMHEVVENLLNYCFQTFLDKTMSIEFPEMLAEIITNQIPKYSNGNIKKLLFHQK
Cytochrome P450 1A2 (Homo sapiens), sequence (P05177 whole entry, looked up): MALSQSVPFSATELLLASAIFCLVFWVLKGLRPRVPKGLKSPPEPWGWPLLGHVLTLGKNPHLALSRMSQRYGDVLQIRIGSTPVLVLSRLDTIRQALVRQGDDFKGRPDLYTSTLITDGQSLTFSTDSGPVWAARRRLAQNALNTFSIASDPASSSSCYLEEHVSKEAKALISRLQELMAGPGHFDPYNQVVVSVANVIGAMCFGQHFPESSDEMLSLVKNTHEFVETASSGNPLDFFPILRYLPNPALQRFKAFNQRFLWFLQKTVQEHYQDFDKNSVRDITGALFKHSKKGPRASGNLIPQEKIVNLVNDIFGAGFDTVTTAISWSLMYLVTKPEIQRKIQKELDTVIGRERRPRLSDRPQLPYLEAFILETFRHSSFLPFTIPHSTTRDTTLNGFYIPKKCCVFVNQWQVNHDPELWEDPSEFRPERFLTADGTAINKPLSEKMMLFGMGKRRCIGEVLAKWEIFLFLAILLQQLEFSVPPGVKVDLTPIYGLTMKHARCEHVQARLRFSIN

NNCCc1ccccc1
inactive: activity change, negative = inhibition ([1]; at 17.2 µM (top of the series)) -1.06% | activity change, negative = inhibition ([1]; at 38 µM (top of the series)) 26% | activity change, negative = inhibition ([3]; at 17.2 µM (top of the series)) -10.8% | activity change, negative = inhibition ([3]; at 38 µM (top of the series)) -17.1% | outcome [4] | Potency [5] > 46 µM and > 20.6 µM | Potency [6] > 46 µM and > 20.6 µM | outcome [7]
active: Potency [2] 3.16 µM and 1 µM

C1COC(NC(C2CC2)C2CC2)=N1
inactive: activity change, negative = inhibition ([1]; at 17.2 µM (top of the series)) -19.2% and -1.91% | activity change, negative = inhibition ([1]; at 38 µM (top of the series)) -23.4% | Potency [2] | activity change, negative = inhibition ([3]; at 17.2 µM (top of the series)) -20.2% and 11.2% | activity change, negative = inhibition ([3]; at 38 µM (top of the series)) -2.75% | outcome [4] | outcome [7]

CC(=O)Oc1ccccc1C(=O)O
inactive: activity change, negative = inhibition ([1]; at 38 µM (top of the series)) 8.53% | Potency [2] | Potency [8] > 92 µM | Potency [9] > 92 µM | Potency [10] > 92 µM | Potency [11] > 92 µM | Potency [12] > 92 µM | Potency [13] > 92 µM | activity change, negative = inhibition ([3]; at 38 µM (top of the series)) 2.25% | outcome [4] | Potency [5] > 46 µM | Potency [6] > 46 µM | outcome [7] | outcome [14] | Potency [15] | outcome [16] | Potency [17] | outcome [18] | outcome [19]

NC(=O)c1cnccn1
inactive: activity change, negative = inhibition ([1]; at 38 µM (top of the series)) 5.47% | Potency [2] | Potency [8] > 92 µM | Potency [9] > 92 µM | Potency [10] > 92 µM | Potency [11] > 92 µM | Potency [12] > 92 µM | Potency [13] > 92 µM | activity change, negative = inhibition ([3]; at 38 µM (top of the series)) 2.31% | outcome [4] | Potency [5] > 46 µM | Potency [6] > 46 µM | outcome [7] | outcome [14] | Potency [15] | outcome [16] | Potency [17] | outcome [18] | outcome [19]

O=NN(CCCl)C(=O)NCCCl
inactive: activity change, negative = inhibition ([1]; at 38 µM (top of the series)) 3.21% | activity change, negative = inhibition ([3]; at 38 µM (top of the series)) -7.61% | Potency [5] > 46 µM | Potency [6] > 46 µM | outcome [7]

NC(=O)c1ccc(-c2nc(-c3ccc4c(c3)OCO4)c(-c3ccccn3)[nH]2)cc1
inactive: Potency [5] > 46 µM | Potency [6] > 46 µM | outcome [7]

NCCc1ccc(O)c(O)c1
inactive: activity change, negative = inhibition ([1]; at 38 µM (top of the series)) 2.68% | activity change, negative = inhibition ([3]; at 38 µM (top of the series)) 11.4% | outcome [4] | outcome [7]

CC(C)C[C@H](NC(=O)[C@@H](O)[C@H](N)Cc1ccccc1)C(=O)O
inactive: Potency [2] | Potency [5] > 46 µM | Potency [6] > 46 µM | outcome [7]

CCC(C)(C)C(=O)O[C@H]1C[C@@H](C)C=C2C=C[C@H](C)[C@H](CC[C@@H]3C[C@@H](O)CC(=O)O3)[C@H]21
inactive: Potency [5] > 46 µM | Potency [6] > 46 µM | outcome [7]

CCOC(=O)C1=C[C@]2(CC)CCCN3CCc4c(n1c1ccccc41)[C@@H]32
inactive: outcome [4] | Potency [5] > 20.6 µM

C[C@]12CCC(=O)C=C1CC[C@@H]1[C@@H]2[C@@H](O)C[C@@]2(C)[C@H]1CC[C@]2(O)C(=O)CO
inactive: activity change, negative = inhibition ([1]; at 17.2 µM (top of the series)) -3.8% | activity change, negative = inhibition ([3]; at 17.2 µM (top of the series)) 18.6% | outcome [4]

COc1ccc2nc(S(=O)Cc3ncc(C)c(OC)c3C)[nH]c2c1 (configuration not stated)
inactive: activity change, negative = inhibition ([1]; at 17.2 µM (top of the series)) 4.02% and -1.7% | activity change, negative = inhibition ([3]; at 17.2 µM (top of the series)) -26.1% and -10.4% | outcome [4] | outcome [7]
